PubChem BioAssay AID720628 (The Scripps Research Institute Molecular Screening Center, 2013)
The list shows a part of the results. Active and inactive are the calls of the source.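 The calls were made as follows: active = inhibition above the campaign cutoff, the mean of compounds within control limits plus 3 SD (cut at about 14% in these data); inactive = the rest.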

target: Fibrinogen beta chain (Homo sapiens) (UniProt P02675); experiment: Tn7 displacement from DD(E) complex – biochemical, fluorescence polarization, human fibrin, Tn7 probe, confirmation (AID 720628); conditions: FP displacement of TRITC-Tn7 peptide from DD(E); at 8.3 µM; active compounds read high; 0% set at plate's compound-well median;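 also: 100% = median FP of high control wells holding Aha-Tn7 inhibitor peptide; displacers lower polarization since freed probe rises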
Sequence (P02675 whole entry, looked up): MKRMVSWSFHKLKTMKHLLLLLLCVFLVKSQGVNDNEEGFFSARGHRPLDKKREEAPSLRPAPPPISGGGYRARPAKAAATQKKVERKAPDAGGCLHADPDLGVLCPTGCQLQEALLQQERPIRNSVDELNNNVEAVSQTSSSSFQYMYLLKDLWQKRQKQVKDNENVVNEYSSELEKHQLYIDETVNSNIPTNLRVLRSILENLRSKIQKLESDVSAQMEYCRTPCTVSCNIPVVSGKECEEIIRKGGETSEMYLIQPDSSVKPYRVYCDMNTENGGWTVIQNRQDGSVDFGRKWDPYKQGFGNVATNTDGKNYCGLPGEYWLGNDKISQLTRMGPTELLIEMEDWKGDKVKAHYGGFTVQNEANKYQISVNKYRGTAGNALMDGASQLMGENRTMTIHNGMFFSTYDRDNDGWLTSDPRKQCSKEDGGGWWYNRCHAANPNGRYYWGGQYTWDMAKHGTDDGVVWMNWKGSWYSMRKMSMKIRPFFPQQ

| SMILES | inhibition |
| --- | --- |
| Cc1cc2nc3c(=O)n(Cc4ccccc4)c(=O)[nH]c3nc2cc1N | -4.02% (inactive) |
| Oc1ccc2ccc3cccc[n+]3c2c1 | 20.3% (active) |
| COc1ccc(S(=O)(=O)c2c[nH]c(=S)[nH]c2=O)cc1Cl | -1.93% (inactive) |
| COc1ccc(-c2nc(CCNC(=O)c3ccc(Br)o3)cs2)cc1 | 1.25% (inactive) |
| COc1ccc(N=Nc2c(-c3ccc(OC)cc3)[nH]oc2=O)cc1 | -2.03% (inactive) |
| O=C(COC(=O)c1ccc([N+](=O)[O-])cc1Cl)NC(=O)c1ccccc1 | 2.79% (inactive) |
| O=C(COC(=O)/C=C/c1ccc(OC(F)F)cc1)NC1CCCCC1 | 6.98% (inactive) |
| Cc1nn(C)cc1N1C(=O)c2cccc3c(N)ccc(c23)C1=O | 12.5% (inactive) |
| Cc1cc2nc3c(=O)[nH]c(=O)nc-3n(C[C@H](O)[C@H](O)[C@H](O)CO)c2cc1C | 53.3% (active) |
| OC(c1ccccc1)c1nc(-c2cnc3ccccc3c2)cs1 (centres undefined) | 7.29% (inactive) |
| CN1c2ccc(C=O)c3c(C=O)ccc(c23)N(C)C1(C)C | 1.94% (inactive) |
| CC(C)(C)c1cc(CN2CCN(CCC#N)CC2)cc(C(C)(C)C)c1O | 3.96% (inactive) |
| Cn1c(CC(=O)NNC(=O)c2ccccc2F)nc2ccccc21 | 4.13% (inactive) |
| O=C(/C=C/c1ccccc1[N+](=O)[O-])NCC1CCCO1 (centres undefined) | 9.76% (inactive) |
| O=C(Nc1ccon1)c1sc2ccccc2c1Cl | 6.87% (inactive) |
| c1cc(-c2nn[nH]n2)ccc1CN1CCCCC1 | -9.45% (inactive) |
| O=C(CSc1nnc(-c2ccccn2)n1-c1ccc(Cl)cc1)Nc1ccccc1-c1ccccc1 | 2.95% (inactive) |
| O=C(NCc1ccccc1)c1cccc(NC(=O)C2CCCCC2)c1 | 4.29% (inactive) |
| C#CCNc1ccc(C(=O)OCC)cc1 | 19.9% (active) |
| Cc1nnc2n1N=C(c1ccc3c(c1)NC(=O)CO3)CS2 | -7.07% (inactive) |
| COc1cc(C(=S)N2CCOCC2)ccc1O | 8.15% (inactive) |
| CCOc1ccc(Nc2oc(Cc3ccccc3)nc2C#N)cc1 | -1.34% (inactive) |
| COc1cccc(N2CC(NS(=O)(=O)c3cccs3)CC2=O)c1 (centres undefined) | 0.77% (inactive) |
| CN1C(=O)c2cccc3c(N)ccc(c23)C1=O | 30.8% (active) |
